Reference: PubChem BioAssay AID504847 (National Center for Advancing Translational Sciences (NCATS), 2011)
Hit rate of the full screen: of about 400,000 compounds, about 3,700 (0.93%) were called active. Not shown: some 3% with an inconclusive outcome. This is one part of a sample in which actives are shown more often than they occur. A structure can be active in one record and inactive in another. Unmarked numbers belong to inactive results. Calls come from the whole dose curve; as a rule, active = well fitted inhibition curve with a large enough effect; inconclusive = small, poorly fitted or top-dose-only effect, or another doubt; inactive = no such curve, though single readings can be large or run the other way.

target: Vitamin D3 receptor (Homo sapiens) (UniProt P11473); experiment: Inhibitors of the vitamin D receptor (VDR): qHTS; conditions: VDR-SRC2-3 peptide fluorescence polarization, 2 h; max response, negative = inhibition: stronger effect = lower value
Sequence (P11473 whole entry, looked up): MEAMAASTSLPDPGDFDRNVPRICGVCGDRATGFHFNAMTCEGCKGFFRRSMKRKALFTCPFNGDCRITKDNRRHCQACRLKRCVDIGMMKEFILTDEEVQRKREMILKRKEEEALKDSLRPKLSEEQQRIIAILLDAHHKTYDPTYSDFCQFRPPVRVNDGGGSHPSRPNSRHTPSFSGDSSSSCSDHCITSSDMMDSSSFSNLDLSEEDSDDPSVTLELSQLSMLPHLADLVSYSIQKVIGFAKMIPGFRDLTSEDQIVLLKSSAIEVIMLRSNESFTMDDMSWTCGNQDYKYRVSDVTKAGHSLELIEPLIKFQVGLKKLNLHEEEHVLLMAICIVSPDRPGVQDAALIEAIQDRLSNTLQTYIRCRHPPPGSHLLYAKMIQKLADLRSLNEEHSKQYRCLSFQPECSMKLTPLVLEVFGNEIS
Source text: The vitamin D receptor (VDR) is a ligand-activated transcription factor and is partially responsible for the regulation of the endocrine system. This includes the transcriptional regulation of genes involved in the production of the parathyroid hormone (PTH) and the regulation of the blood calcium level. High levels of PHT can cause hypercalcemia in the case of primary and tertiary hyperparathyroidism. The VDR-mediated gene regulation, activated by its ligand 1,25-dihydroxyvitamin D3 (1,25-(OH)2D3), is governed by the recruitment of coactivators. Our hypothesis is that small molecules, with the ability to inhibit the interaction between VDR and certain coactivators, are able to selectively modulate VDR-mediated transcription. Our long term objective is the application these VDR-coactivator inhibitors to study the role of VDR-coactivator binding for specific VDR regulated genes. Ultimately, these molecules can be developed into new treatments for hypercalcemic hyperparathyroidism. No small molecule or non-peptide inhibitors are known for the VDR-coactivator interaction.
In a collaboration between the University of Wisconsin, Milwaukee and the NIH Chemical Genomics Center (NCGC) a HTS-compatible enzymatic assay was developed. The assay uses fluorescence polarization as its read-out to measure the inhibition between VDR and coregulator peptide SRC2-3 exerted by small molecules. This assay was used to screen the NIH Molecular Libraries Small Molecule Repository (MLSMR).
NIH Chemical Genomics Center [NCGC]
NIH Molecular Libraries Probe Centers Network [MLPCN]
Assay Submitter (PI): Alexander Arnold, University of Wilwaukee
Both solutions are kept at 4 deg C and protected from light and dispensed using a Kalypsys dispenser. Then 23nl of compounds and controls are added with Kalypsys pintool. […] Plate is centrifuged at 1000 RPM for 15 seconds to remove any residual bubbles. The plate is then incubate at ambient room temperature for 2 hours.
% is set by controls: 0 for no effect and ±100 for the full control effect; potency is the fitted concentration of half-maximal effect.

Structure (SMILES) | Potency | max response, negative = inhibition [%]
CCOC(=O)C1=NO[C@@]2(C=C(Br)C(=O)[C@H]3O[C@H]32)C1 | 11.2 µM (active) | 
Cc1ccc(C)c(Nc2nnc(-c3ccc(C)c(S(=O)(=O)N4CCCCC4)c3)c3ccccc23)c1 |  | 2.71
Cc1ccc2nc(NC(=O)c3nc(SCc4ccccc4F)ncc3Cl)sc2c1 |  | 1.04
CCN1/C(=C/C(=S)Nc2ccccc2)Sc2ccccc21 | 70.8 µM (active) | 
COc1ccc2oc(-c3ccc(C)c(NC(=O)c4sc5ccccc5c4Cl)c3)nc2c1 |  | -13.7
O=C(Nc1nc2ccc(F)cc2s1)c1nc(SCc2ccccc2F)ncc1Cl |  | -2.57
O=C(c1cc(-c2ccc(F)cc2)on1)N1CCN(c2ccc(F)cc2)CC1 | 70.8 µM (active) | -26.1
CCOc1ccccc1CNC(=O)c1cnc2c(-c3ccc(OCC)c(OCC)c3)c(C)nn2c1C |  | 12.6
CCOC(=O)c1c(C)[nH]c(CCC(=O)NCCCN2CCN(c3cc(C)ccc3C)CC2)c1C |  | 1.52
COc1ccc(Cn2c(=O)n(-c3ccccc3C)c(=O)c3c4c(sc32)CN(C(C)=O)CC4)cc1 |  | 7.19
O=C1C(c2ccccn2)=[N+]([O-])c2ccccc21 | 12.6 µM (active) | 
O=C(Cn1nc(C(F)(F)F)c2c1CCCC2)Nc1ccc(Cl)cc1 |  | 4.81
O=C(CN1CCSc2ccccc21)N1CCN(c2ccccc2)CC1 |  | 16.3
Cc1nnc(NC(=O)C(c2ccccc2)c2ccccc2)s1 |  | 13.7
Cc1ccc(Cl)cc1-n1ncc2c(N3CCC(C(N)=O)CC3)ncnc21 |  | -9.07
COc1ccc(CCNC(=O)c2ccc(CSCc3ccc(C)cc3)o2)cc1OC |  | 9.55
CC(C)(C)OC(=O)C1=C(CO)CS[C@@H]2[C@H](NC(=O)Cc3ccccc3)C(=O)N12 |  | -17.3
COc1ccc(CC(=O)NCCc2sc3nc(-c4ccc(OC)cc4)nn3c2C)cc1 |  | 5.32
Cc1ccc(-c2nc3ccccn3c2Nc2c(C)cccc2C)o1 | 79.4 µM (active) | 
COc1cc(/C=C2/C(=O)NN(c3ccc(F)cc3)C2=O)cc([N+](=O)[O-])c1O |  | -24.2
CCN(CC)c1ccc(NC(=O)Cn2nc3c(cc2=O)CCCC3)c(C)c1 |  | 2.95
C#CCN1C(=O)C(O)(CC(=O)c2cc(OC)ccc2OC)c2ccccc21 (stereo not given) |  | -3.89
CC1(C)Cc2ccccc2-c2[nH]c(=S)[nH]c(=O)c21 |  | -2
CCOc1ccc(C(=O)N2CCN(CCc3ccccn3)CC2)cc1 |  | -7.3
